From PubChem BioAssay (Tox21)
The source made the active and inactive calls. Calls follow the shape of the dose curve; as a rule, active = well fitted activation curve with a large enough effect in the repeat runs; inconclusive = weak or mixed curves; inactive = flat fitted curve, though single readings scatter.

assay: A CellTox Green Cytotoxicity Assay to monitor cytotoxicity in HEK293 cells - 0 hour (AID 1224869); conditions: CellTox Green fluorescence; series mostly up to 76.8 µM; cytotoxicity: at the top concentration; also: nearly all actives have a fitted effect of over 50% in size
Method in brief: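 Fluorescence intensity, read at 0, 8, 16, 24, 32 and 40 h of compound treatment, reflected dye binding to DNA of dead HEK293 cells; compounds (23 nL, DMSO) were added 5 h after plating cells with reagent.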
% is scaled to controls: 0 for no effect and ±100 for the full control effect.

Which “cytotoxicity” value does the source give for `Clc1ccc(Nc2nnc(Cc3ccncc3)c3ccccc23)cc1` here?
The value was 0.113% [at 35.3 µM] (inactive).

Which “cytotoxicity” value does the source give for `O=C=Nc1cccc(C(F)(F)F)c1` here?
The value was 11.5% (inactive).

Which “cytotoxicity” value does the source give for `CCCCC(CC)CN` (stereo not drawn) here?
The value was 0.952% (inactive).

With `OCCOCC#CCOCCO` as the compound, how does the “cytotoxicity” value read?
The value was -0.483% (inactive).

For `CC(C)=CCC/C(C)=C/CC/C(C)=C/C(=O)OCC(=O)[C@@]1(O)CC[C@H]2[C@@H]3CCC4=CC(=O)C=C[C@]4(C)[C@H]3[C@@H](O)C[C@@]21C`, which “cytotoxicity” value is on record?
Its value is 0.277% [at 35.3 µM] (inactive).

Which “cytotoxicity” value does the source give for `CC(C)(C)CC(=O)OCC(=O)[C@@]1(O)CC[C@H]2[C@@H]3CCC4=CC(=O)C=C[C@]4(C)[C@H]3[C@@H](O)C[C@@]21C` here?
The value was 0.196% [at 35.3 µM] (inactive).

With `COc1ccccc1N1CCN(CC(O)COc2cccc3ccccc23)CC1` (stereo not drawn) as the compound, how does the “cytotoxicity” value read?
The value was -2.79% [at 35.3 µM] (inactive).

With `COc1ccc(OC(=O)N(CC(=O)O)Cc2ccc(OCCc3nc(-c4ccccc4)oc3C)cc2)cc1` as the compound, how does the “cytotoxicity” value read?
Its value is -0.682% [at 35.3 µM] (inactive).

For `O=C(O)C[C@H](NC(=O)OCc1ccccc1)C(=O)O`, which “cytotoxicity” value is on record?
The value was -1.35% (inactive).

Which “cytotoxicity” value does the source give for `CC(C)=CCC1C(=O)N(c2ccccc2)N(c2ccccc2)C1=O` here?
The value was -1.72% [at 35.3 µM] (inactive).

For `c1ccc2sc(SN(C3CCCCC3)C3CCCCC3)nc2c1`, which “cytotoxicity” value is on record?
The value was 4.54% (inactive).

With `Cc1ccc2c(Br)cc(Br)c(O)c2n1` as the compound, how does the “cytotoxicity” value read?
The value was 1.13% [at 35.3 µM] (inactive).

For `COc1ccccc1N1CCN(CCCCNC(=O)c2ccc(-c3ccc(C(C)=O)cc3)cc2)CC1`, which “cytotoxicity” value is on record?
The value was 0.564% [at 35.3 µM] (inactive).

Which “cytotoxicity” value does the source give for `c1csc(SSc2cccs2)c1` here?
Its value is -1.14% (inactive).

Which “cytotoxicity” value does the source give for `CCC1NC(=O)c2cc(S(N)(=O)=O)c(Cl)cc2N1` (stereo not drawn) here?
The value was -9.93% [at 35.3 µM] (inactive).

For `CCOc1ccccc1O[C@H](c1ccccc1)[C@H]1CNCCO1`, which “cytotoxicity” value is on record?
The value was 8.99% [at 35.3 µM] (inactive).

With `C/C=C\C/C=C/CCCCCCCCOC(C)=O` as the compound, how does the “cytotoxicity” value read?
The value was -3.21% (inactive).

With `COC(=O)CS` as the compound, how does the “cytotoxicity” value read?
Its value is 0.403% (inactive).
